This is an account of results in PubChem BioAssay AID1903 (Southern Research Specialized Biocontainment Screening …, 2009).

The whole screen tested about 310,000 compounds, of which about 1,200 (0.39%) were called active. Not all results are given here. Entries with a potency or affinity are not part of this list. Values without a mark were called inactive. No rule for the calls is given here.

This assay deals with Large T antigen (Simian virus 40) (UniProt P03070). Briefly: SV40 large T antigen inhibitors, biochemical (AID 1903). As to conditions: SV40 large T antigen ATPase/helicase inhibition assay; at 20 µM; active compounds read high.
Chain of Large T antigen (Simian virus 40) (P03070 whole entry, looked up): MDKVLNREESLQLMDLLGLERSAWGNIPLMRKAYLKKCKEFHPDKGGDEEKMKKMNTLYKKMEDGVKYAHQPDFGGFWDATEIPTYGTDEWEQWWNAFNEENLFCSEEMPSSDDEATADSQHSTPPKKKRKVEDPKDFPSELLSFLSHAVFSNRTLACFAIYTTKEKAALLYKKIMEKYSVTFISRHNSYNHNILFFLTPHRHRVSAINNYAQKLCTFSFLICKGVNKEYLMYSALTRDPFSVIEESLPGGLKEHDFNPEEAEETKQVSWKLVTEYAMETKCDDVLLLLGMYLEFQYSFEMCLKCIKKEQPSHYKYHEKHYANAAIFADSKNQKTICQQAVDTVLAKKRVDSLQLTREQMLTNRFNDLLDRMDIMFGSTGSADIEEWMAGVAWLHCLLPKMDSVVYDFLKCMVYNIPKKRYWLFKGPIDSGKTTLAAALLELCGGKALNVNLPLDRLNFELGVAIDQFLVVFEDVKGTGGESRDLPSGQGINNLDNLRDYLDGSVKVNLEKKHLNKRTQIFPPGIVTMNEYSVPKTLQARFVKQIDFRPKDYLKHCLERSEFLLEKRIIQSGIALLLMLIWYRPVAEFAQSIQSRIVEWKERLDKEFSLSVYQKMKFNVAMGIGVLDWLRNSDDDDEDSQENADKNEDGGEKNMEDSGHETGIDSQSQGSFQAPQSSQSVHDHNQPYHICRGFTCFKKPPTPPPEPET
As a reminder, the inhibition is the drop in the measured response relative to a control, in per cent. On to `O=C(NCC(c1ccc(F)cc1)N1CCOCC1)c1cccnc1Sc1ccc(Cl)cc1` (stereo not given), for which the inhibition was 11.1%.

Regarding `Nc1n[nH]c(=S)n1-c1ccc(Cl)cc1`, the inhibition is 5.6%.

For `CCCn1cnc2cc(NCc3cccc(OC)c3)ccc21`, the inhibition was 36.7%.

Turning to `COc1ccccc1-n1cnc2cc(NCc3ccccc3O)ccc21`, the inhibition is 33.3%.

For `CCCn1cnc2cc(NCc3ccccc3O)ccc21`, the inhibition is 33.9%.

In the case of `CCn1cnc2cc(NCc3ccccc3Cl)ccc21`, the inhibition is 21.6%.

Turning to `CCCCN(C(=O)CCCSc1nc2ccccc2[nH]1)c1c(N)n(Cc2ccccc2)c(=O)[nH]c1=O`, the inhibition is 3.22%.

Take `Cc1cccc(N/N=C(\C#N)S(=O)(=O)C(C)(C)C)c1`: the inhibition was 8.77%.

Consider `O=C(O)CCCNC(=O)Cc1ccccc1`, for which the inhibition was 2.55%.

Regarding `O=C(Cc1cccs1)NNC(=O)c1ccc(F)cc1`, the inhibition is 8.96%.

Take `Cc1cc(Nc2ccccc2Cl)c2ccccc2n1`: the inhibition was 8.12%.

`COc1cccc(CNc2ccc(C(=O)O)cc2)c1OCc1ccccc1`: the inhibition is 7.38%.

As for `C=CCOc1ccccc1CNc1ccc2c(c1)OCCO2`, the inhibition is 25.8%.

Take `C=CCOc1c(CNc2cccc(C(=O)O)c2)cccc1OC`: the inhibition is 9.77%.

`COc1cccc(CNc2ccc3[nH]c(=O)[nH]c3c2)c1OCc1ccccc1Cl`: the inhibition is 37%.

Take `C=CCOc1c(CNc2ccc(C(=O)O)cc2)cccc1OC`: the inhibition is 9.8%.

As for `C=CCOc1ccccc1CNc1cccc(F)c1`, the inhibition is -2.23%.

Take `COc1ccc2nc(NC(=O)C3CCN(C(=O)c4ccco4)CC3)sc2c1`: the inhibition was -5.44%.

Regarding `Cc1ccc(NC(=O)c2ccc(F)cc2)cc1S(=O)(=O)N1CCCCCC1`, the inhibition was 7.24%.

In the case of `COCCn1c(=O)[nH]c2cc(C(=O)Nc3ccc(OC)c(Cl)c3)ccc2c1=O`, the inhibition is 4.08%.

Take `O=C(O)c1ccccc1N/N=C/c1c(Sc2nnnn2-c2ccccc2)nc2ccccn2c1=O`: the inhibition was 13.1%.

With `O=c1c(/C=N/Nc2ccccc2)c(Sc2nnnn2-c2ccccc2)nc2ccccn12`, the inhibition is 0.84%.

Regarding `O=C(COc1ccc([N+](=O)[O-])cc1)Nc1ccc2c(c1)nc1n2CCOC1`, the inhibition was 14.9%.

Take `Cc1ccc(C(=O)CN(Cc2ccccc2)C2=NCCS2)cc1`: the inhibition is -1.42%.

Take `C=CCN1C(=O)/C(=N/n2cnnc2)c2ccccc21`: the inhibition was 25.4%.

Regarding `c1ccc2c(c1)C(=Nn1cnnc1)c1ccccc1-2`, the inhibition was 3.9%.

For the molecule `O=C(c1ccco1)N1CCC(c2nc3c(nnn3Cc3ccc(F)cc3)c(=O)[nH]2)CC1`, the inhibition was 12.3%.

With `Cc1ccc(NC(=O)COC(=O)CCC(=O)c2cccs2)cc1S(=O)(=O)N1CCOCC1`, the inhibition was 14.2%.

For `CC12CC3CC(C)(C1)CC(C(O)CN1CCOCC1)(C3)C2` (stereo not given), the inhibition is 3.1%.

For the molecule `COc1cc(/C=N/N=C(\N)c2nonc2N)cc(OC)c1O`, the inhibition is 36.3%.

Consider `N/C(=N\N=C\c1cccc(O)c1)c1nonc1N`, for which the inhibition is 18.6%.

Take `N/C(=N\N=C\c1ccc(O)cc1)c1nonc1N`: the inhibition is 23.1%.

For the molecule `COc1ccc(/C=N/N=C(\N)c2nonc2N)cc1OC`, the inhibition was 22.7%.

Take `CCOC(=O)c1c(NC(=S)N2CCN(C)CC2)sc(C)c1-c1ccccc1`: the inhibition is 9.17%.

Regarding `CCOC(=O)C1=C(O)C(=O)N(c2ccc(S(N)(=O)=O)cc2)C1c1ccc([N+](=O)[O-])cc1` (stereo not given), the inhibition was 5.61%.

Consider `Cc1ccc(NC(=O)Cc2ccsc2)cc1Cl`, for which the inhibition is 8.34%.

Turning to `C=CCC(C#Cc1ccc(C)cc1)N(CC)CC` (stereo not given), the inhibition was 2.04%.

With `COCCNC(=O)CN(C(=O)CCC(=O)Nc1ccccn1)c1ccc(F)cc1`, the inhibition is 2.44%.

Consider `N#Cc1ccccc1-c1ccccc1C(=O)N1CCCCC1`, for which the inhibition was 5.76%.

With `Cc1cccc(C(=O)Nc2ccc(NC(=O)c3ccccc3)cc2)c1`, the inhibition is 2.43%.

`COC(=O)c1ccc(NC(=O)c2ccc(OC(C)=O)c(OC)c2)cc1`: the inhibition is 4.68%.

Consider `Cc1cccc(C(=O)Nc2ccc(C(=O)Nc3ccc(O)cc3)cc2)c1`, for which the inhibition is 8.66%.

Consider `CCc1ccc(NC(=O)c2ccc3c(c2)C(=O)N(Cc2ccco2)C3=O)cc1`, for which the inhibition is 9.22%.

Consider `COc1cc(C(=O)Nc2ccc(C(=O)O)cc2)ccc1OC(C)=O`, for which the inhibition was 17.2%.

On to `O=C(Nc1ccc(O)cc1)c1ccc2c(c1)C(=O)N(Cc1ccccc1)C2=O`, for which the inhibition is 35.7%.

For the molecule `O=C(Nc1cccc(O)c1)c1ccc2c(c1)C(=O)N(Cc1ccco1)C2=O`, the inhibition was 8.23%.

In the case of `O=C(Nc1ccccc1O)c1ccc2c(c1)C(=O)N(N1C(=O)c3ccccc3C1=O)C2=O`, the inhibition was 5.64%.

For `CCCOC(=O)c1ccc(NC(=O)CSC2=Nc3ccccc3C3CC=NN23)cc1` (stereo not given), the inhibition was 7.1%.

Take `CCCCNC(=O)c1cc2c(C)cc(C)cc2[nH]1`: the inhibition is 4.47%.

As to `COc1ccc(S(=O)(=O)n2nc(-n3c(C)ccc3C)c3c(F)cccc32)cc1OC`, the inhibition was 2.54%.

Regarding `COc1ccc(S(=O)(=O)N2CCN(c3ccc(C)cc3C)CC2)cc1OC`, the inhibition is 7.1%.

As to `CCn1cc(C(=O)N2CCN(c3ccc(OC)cc3)CC2)c(=O)c2cc(S(=O)(=O)N3CCCCC3)ccc21`, the inhibition was 15.4%.

Take `CN1CCN(C(=O)C2CCCN(S(=O)(=O)c3ccccc3)C2)CC1` (stereo not given): the inhibition is 7.31%.

`CC1Cc2cc(/C=C3/SC(=S)N(C)C3=O)ccc2O1` (stereo not given): the inhibition is 0.875%.

Take `O=C(COc1ccc2c3c(c(=O)oc2c1)CCCC3)N1C[C@H]2C[C@@H](C1)c1cccc(=O)n1C2`: the inhibition is 3.64%.

Turning to `N#C/C(=C\c1cccnc1)C(=O)Nc1ccc(Cl)cc1`, the inhibition is 14.4%.

Take `CCN(CC)C1CC(=O)N(c2cccc(C)c2)C1=O` (stereo not given): the inhibition is 0.27%.

Turning to `O=C1CC(N2CCSCC2)C(=O)N1c1cccc(Br)c1` (stereo not given), the inhibition is 10.7%.

`COC(C/C=C\[C@H](O)[C@@H](C)OCc1ccccc1)OC`: the inhibition was 2.9%.

For the molecule `COC(=O)c1ccc(-c2sc3nc(N4CCOCC4)c4c(c3c2N)CC(C)(C)OC4)o1`, the inhibition is -1.68%.

Turning to `CC1(C)Cc2c(c(N3CCOCC3)nc3sc(-c4ccc(C(=O)O)o4)c(N)c23)CO1`, the inhibition was 21.9%.

Turning to `COC(=O)c1ccccc1NS(=O)(=O)c1ccc(Cl)nc1`, the inhibition was 4.72%.

Take `N#CC1=C(N)OC2=C(C(=O)CCC2)C1c1cccs1` (stereo not given): the inhibition was 23%.

On to `O=C(NCC(c1cccnc1)N1CCN(c2ccccc2)CC1)C1CCCCC1` (stereo not given), for which the inhibition was 2.45%.

Consider `O=C(NCC(c1cccnc1)N1CCN(c2ccc(F)cc2)CC1)C1CCCCC1` (stereo not given), for which the inhibition is 18.4%.

`CCN(c1ccccc1)c1nc2ccsc2c(=O)s1`: the inhibition was 3.95%.

Take `COc1ccc(S(=O)(=O)N2CC=C(C(=O)Nc3ccc(NC(C)=O)cc3)CC2)cc1`: the inhibition was 8.65%.

With `COc1ccc(N(CC(=O)NCCC2=CCCCC2)S(C)(=O)=O)cc1`, the inhibition is 1.47%.

In the case of `NS(=O)(=O)c1ccc(NC(=O)COC(=O)COc2ccccc2)cc1`, the inhibition was 3.76%.

For `CCCc1nnc(NC(=O)C(C)N2C(=O)C3C4C=CC(C4)C3C2=O)s1` (stereo not given), the inhibition is 4.05%.

On to `Cc1ccc(-n2nnnc2C(Cl)c2nnnn2-c2ccc(C)cc2)cc1`, for which the inhibition is 7.23%.

Turning to `Cc1ccc(-c2nnnn2-c2ccc(C)cc2)cc1`, the inhibition is -0.57%.

For `c1ccc(-n2nnnc2Cc2nnnn2-c2ccccc2)cc1`, the inhibition is -7.53%.

With `c1ccc(-c2nnnn2-c2ccccc2)cc1`, the inhibition was 12.4%.

For the molecule `COc1cc(OC)cc(C(=O)N[C@H](C(=O)Nc2cccc(S(=O)(=O)N3CCCC3)c2)C(C)C)c1`, the inhibition was 11.5%.

As for `O=C(Nc1cccc(-c2cn3c(n2)SCC3)c1)c1ccc(Br)o1`, the inhibition was 7.7%.

Regarding `COc1ccccc1OCCC(=O)NCc1ccc2c(c1)OCO2`, the inhibition is 8.06%.

`Cc1[nH]c2ccccc2c1C(=O)COC(=O)c1cccc(S(=O)(=O)N2CCCCC2)c1`: the inhibition is 7.32%.

Take `Cc1ccc(N/C=C2\CCCCC2=O)c(C)c1`: the inhibition was 8.76%.

Turning to `CC(=O)Nc1ccc(N/C=C2/CCCC2=O)cc1`, the inhibition is 16.2%.

As for `Cc1ccccc1NC(=S)NCc1ccccc1`, the inhibition was 7.25%.

With `CCOC(=O)c1cccc(Nc2nc(-c3cccnc3)nc3ccccc23)c1`, the inhibition was 6.16%.

Turning to `COc1ccc(CNC(=O)CSc2nnc(C)c(=O)[nH]2)cc1`, the inhibition is 8.06%.

Take `O=C1CC(Nc2ccccc2)C(=O)N1c1ccc(N2CCOCC2)cc1` (stereo not given): the inhibition was 6.8%.

Consider `O=C1CC(Nc2ccc(N3CCOCC3)cc2)C(=O)N1c1ccccc1` (stereo not given), for which the inhibition is 21.4%.

On to `S=c1[nH]nc(C2CCCCC2)n1/N=C/c1ccc(Br)cc1`, for which the inhibition was 0.57%.

Turning to `CCOc1cc(CNCCO)cc(Br)c1OCc1cccs1`, the inhibition was 10.3%.

`CCN(CC)S(=O)(=O)c1ccc(NC(=O)c2cnccn2)cc1`: the inhibition was 19.6%.

`CCN(C(=O)CN1CCN(c2ccccc2)CC1)c1c(N)n(Cc2ccccc2)c(=O)[nH]c1=O`: the inhibition was 14.1%.

For `CCN(C(=O)CN1CCN(c2ccc(OC)cc2)CC1)c1c(N)n(Cc2ccccc2)c(=O)[nH]c1=O`, the inhibition is 21.5%.

For the molecule `Cc1ccc(C(=O)N/C(=C\c2ccc3c(c2)OCO3)C(=O)Nc2ccc(C(=O)O)cc2)cc1`, the inhibition is 1.87%.

`COCCN(C(=O)COC(=O)c1cc2c(s1)CCCC2)c1c(N)n(Cc2ccccc2)c(=O)[nH]c1=O`: the inhibition is 4.52%.

Take `CCC1CCc2sc(C(=O)OCC(=O)N(CCOC)c3c(N)n(Cc4ccccc4)c(=O)[nH]c3=O)cc2C1` (stereo not given): the inhibition was 16.3%.

With `CCN1/C(=C2/SC(=S)N(NC(C)=O)C2=O)Sc2ccccc21`, the inhibition is 0.32%.

Take `Cc1ccc(-n2cc(CNCC3CC(=O)N(C4CC4)C3)c(-c3cccc(C)c3)n2)cc1` (stereo not given): the inhibition is 4.43%.
